# Test results: PubChem BioAssay (NCATS)
# Inconclusive results are not listed. A call without a number means that no potency is given here. The source made the active and inactive calls. The call rests on the fitted dose curve; in most records, active means well fitted inhibition curve with a large enough effect; inconclusive means small, poorly fitted or top-dose-only effect; inactive means no such curve, though single readings can be large or run the other way.
# Test: qHTS assay for measurement of the activity of small molecule inhibitors on Zika virus induced Caspase-3 activity in human iPSC derived neural progenitor cells (hNPCs) (AID 1224857); further: nearly all actives have a fitted effect of over 65% in size
# Conditions: hNPCs ZIKV-induced caspase-3/7, Caspase-Glo luminescence, 6 h; series mostly up to 45.7 µM
# Method in brief: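 In medium with heparin 2 ug/ml and cyclopamine 2 uM, hNPCs (350 cells/well) received compound for one hour and then Zika virus at 2 FFU/cell; caspase activity was measured by Caspase-Glo 3/7 luminescence 6 h post-infection.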
row,Compound,Potency
1,O=c1[nH]c(=S)[nH]c(-c2ccccc2)c1Cc1c(O)ccc2ccccc12,inactive
2,C=C1C[C@@]23CC[C@H]4[C@@](C)(CCC[C@@]4(C)C(=O)O)[C@@H]2CC[C@]1(O)C3,inactive
3,CCCn1c(=O)c2[nH]c(C3CCCC3)nc2n(CCC)c1=O,inactive
4,O=c1cc(-c2ccccc2)[nH]c2nc(Cl)ccc12,inactive
5,O=C1NC(=O)c2cc(Nc3ccccc3)c(Nc3ccccc3)cc21,inactive
6,NC(=O)CNCCC(c1ccccc1)c1ccccc1,inactive
7,COc1ccccc1N1CCN(CCN(C(=O)c2ccc(F)cc2)c2ccccn2)CC1,inactive
8,CC#CCOC(=O)c1c(C)nc2sc3c(c2c1N)CCC(O)C3 (stereo not drawn),inactive
9,Nc1ccc2c3c(cccc13)C(=O)NC2=O,inactive
10,O=C(N[C@@H](Cc1ccccc1)C(=O)CCl)OCc1ccccc1,inactive
11,O=C(O)C1=CCCN(CCON=C(c2ccccc2)c2ccccc2)C1,inactive
12,CCCn1c(=O)c2[nH]c(-c3ccc(S(=O)(=O)O)cc3)nc2n(CCC)c1=O,inactive
13,O=C(O)Cc1c[nH]c2ccc(O)cc12,inactive
14,Clc1nccc2c1ccc1ccccc12,inactive
15,O=C(O)/C=C/c1ccc(O)c(O)c1,inactive
16,O=C(O)Cc1ccc(O)c(O)c1,inactive
17,NCCCCN=C(N)N,inactive
18,Cc1cccc(C)c1OCC(N)C(C)C (stereo not drawn),inactive
19,CNc1cc(NS(=O)(=O)c2ccc(N)cc2)nc(NC)n1,inactive

row,Compound,Potency
1,C#CC(N)CCC(=O)O (stereo not drawn),inactive
2,Nc1ccc(-c2nc3ccc(-c4nc5ccc(N)cc5[nH]4)cc3[nH]2)cc1,inactive
3,CN[C@H](CC(=O)O)C(=O)O,inactive
4,CCCCCCCCCC[Si](C)(C)CCC(=O)NC(Cc1ccc(C)cc1)c1ccccc1 (stereo not drawn),inactive
5,c1ccc2c(c1)CCC[C@H]2Nc1nc2ccccc2[nH]1,inactive
6,C[C@H](O)C(=O)C1=Nc2c(nc(N)[nH]c2=O)NC1,inactive
7,c1ccc(CN2CCC3(CCCc4ccccc43)CC2)cc1,inactive
8,CC(C)NC[C@H](O)COc1cccc2ccccc12,inactive
9,C[C@H]1CC2C3CCC4=CC(=O)C=C[C@]4(C)[C@@]3(Cl)[C@@H](O)C[C@]2(C)[C@@]1(O)C(=O)CO (stereo partly drawn),inactive
10,OC1(c2ccc(Cl)cc2)CCN(Cc2c[nH]c3ccccc23)CC1,inactive
11,NC(Cc1cccc(-c2ccccc2CP(=O)(O)O)c1)C(=O)O (stereo not drawn),inactive
12,CN1Cc2sccc2C(c2ccc(O)c(O)c2)C1 (stereo not drawn),inactive
13,CC(O)C(O)[C@H]1CNc2nc(N)[nH]c(=O)c2N1 (stereo partly drawn),inactive
14,COc1ccc2c(c1)c(CC(=O)O)c(C)n2Cc1ccc(Cl)cc1,inactive
15,Cn1c(=O)c2[nH]c(-c3ccc(S(=O)(=O)O)cc3)nc2n(C)c1=O,inactive
16,C[C@@]1(C2CCCC2)Cc2cc(OCC(=O)O)c(Cl)c(Cl)c2C1=O,inactive
17,CC(=O)/C(C)=N/O,inactive
18,CN1CCCC1CCOC(C)(c1ccccc1)c1ccc(Cl)cc1 (stereo not drawn),inactive
19,CC(C)Cn1c(=O)n(C)c(=O)c2[nH]cnc21,inactive
